An excerpt weighted towards active compounds, which were near 10% of everything screened.
ROMK primary: modulates human ROMK potassium channel activity | Tet-inducible ROMK, thallium flux fluorescence; actives lie on both sides | B-score at 10 µM | actives 2% (n = 130,000) | AID 1918;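 active = signal ratio slope over the read window, or its plate-corrected B-score, at least 3 SD from the plate mean, either direction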;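 also: B-score of the F/F0 ratio slope over 7 to 12 s after thallium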
Target sequence (P48048 whole entry, looked up): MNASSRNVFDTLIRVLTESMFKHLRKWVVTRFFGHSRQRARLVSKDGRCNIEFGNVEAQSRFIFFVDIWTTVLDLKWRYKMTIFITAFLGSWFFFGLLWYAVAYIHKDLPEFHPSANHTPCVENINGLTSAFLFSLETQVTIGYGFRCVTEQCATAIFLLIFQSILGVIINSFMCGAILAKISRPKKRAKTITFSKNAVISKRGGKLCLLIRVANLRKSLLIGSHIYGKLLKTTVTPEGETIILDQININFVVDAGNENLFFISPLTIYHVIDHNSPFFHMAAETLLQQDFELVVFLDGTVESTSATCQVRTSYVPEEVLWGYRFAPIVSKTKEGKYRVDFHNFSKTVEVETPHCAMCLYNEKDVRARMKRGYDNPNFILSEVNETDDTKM
HCT116 PTEN-null: growth suppressors of cells with PTEN tumor suppressor deletion. HCT116 PTEN-null viability, CellTiter-Glo, 60 h; stronger effect = lower value. viability, % at 10 µM. actives 1.2% (n = 140,000);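 active = viability at or below a set limit, 4 SD under the median of all tested compounds, cut at about 3.7% in these data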;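 also: PTEN knockout HCT116 line with beta catenin targeted HCT116 as companion control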
INS promoter inh: TRM-6 insulin promoter activity inhibition; TRM-6 cells (human fetal islet line), insulin promoter-eGFP reporter, imaging; reporter expression induced with tamoxifen; inhibition, % at 2 µM; actives 0.9% (n = 130,000);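 active = inhibition above the mean plus 3 SD, with well images judged a real hit on visual review, cut at about 60% in these data, passing the limit was not always enough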
p97 inhibitor: human p97 ATPase inhibition; P55072; recombinant p97 ATPase, Kinase-Glo ATP luminescence, 3 h; inhibition, % at 8 µM; actives 0.42% (n = 220,000); in the data active = inhibition above about 15%;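 also: 0% = DMSO vehicle and 100% = wells lacking enzyme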
bCat KO growth: beta-catenin-lacking colon tumor cell growth suppression. HCT116 beta-catenin knockout viability, CellTiter-Glo, 60 h; stronger effect = lower value. viability, % at 10 µM. actives 1.5% (n = 140,000);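 active = viability at or under a set limit, the compound median less 4 SD, cut at about 6% in these data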;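 also: 0% = Hyamine 1622 control at 20 µM and 100% = untreated cell control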
Lmaj promast: reduces viability of Leishmania major promastigotes. actives 9% (n = 200,000). inhibition, % at 10 µM. AID 1063. resazurin fluorescence viability; in the data active = inhibition above about 50%;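 also: promastigotes grown with compound for 44 hours at 28 °C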
* hit, by the source's call; . = not tested or not shown.

SMILES	ROMK primary	HCT116 PTEN-null	INS promoter inh	p97 inhibitor	bCat KO growth	Lmaj promast
O=C(CNc1cccc2ccccc12)N/N=C/c1ccc([N+](=O)[O-])o1	0.13	5	13	6	4.7*	99*
CC(=O)c1ccc(N2CCN(c3ccc(S(=O)(=O)NCCCN(C)C)cc3[N+](=O)[O-])CC2)cc1	-0.67	.	.	-4	.	100*
NC(=O)c1ccc(Oc2cccc3cccnc23)c([N+](=O)[O-])c1	0.76	.	.	3	.	3
CN(C)S(=O)(=O)c1cc(NC(=O)CN2CCN(c3ccccc3O)CC2)ccc1Cl	-0.19	.	-17	0	.	-3
COC(=O)c1ccc(NC(=O)c2cc(-c3ccccn3)nc3ccccc23)cc1	0.53	.	.	0	.	-4
Cc1cccc2cc(CN(Cc3cccnc3)C(=O)c3ccncc3)c(=O)[nH]c12	0.47	112	25	-1	94	-7
CCc1cccc(CC)c1-n1c(SCC(=O)N2CCc3ccccc3C2)nnc1-c1cccnc1	.	73	-16	-1	66	99*
COc1ccc(/C=C/C(O)=C2/C(=O)N(C)C3(C)CC2c2ccccc2O3)cc1 (stereo unspecified)	-0.9	1.4*	10	-6	1.8*	80*
Cc1ccsc1/C=C(\C(=O)c1ccc(OC(C)C)cc1)c1nc2ccccc2o1	0.45	56	-21	-1	48	100*
CCOC(=O)/C=C/C(=O)OCC(=O)NCc1ccccc1	-0.46	93	29	3	91	55*
CCC(=O)Nc1ccc(NC(=S)NC(=O)/C=C/c2ccccc2)cc1	-0.58	66	50	0	69	81*
CCn1cc(C(=O)Nc2ccc3c(c2)OCCO3)c2cc(OC)c(OC)cc2c1=O	.	83	.	7	93	51*
CCn1c(=NC(=O)C2COc3ccccc3O2)sc2c(OC)ccc(OC)c21 (stereo unspecified)	.	.	.	2	.	.
Fc1ccc(N/N=C2/CC(c3ccccc3)Oc3ccccc32)c(F)c1 (stereo unspecified)	-0.024	83	-16	-3	84	72*
COc1ccc(/C=C/C(=O)c2ccc(C)c([N+](=O)[O-])c2)cc1O	.	1.4*	.	2	1.2*	100*
CN=C1CC(C)(C)CC(=O)/C1=C(/O)CCC(=O)NC	.	94	0	5	105	-7
Cn1c(=O)c(C(=O)CN2CCN(Cc3ccc4c(c3)OCO4)CC2)c(N)n(Cc2ccccc2)c1=O	.	.	.	-2	.	.
COc1ccc(C2/C(=C(\O)c3cccc(OC)c3)C(=O)C(=O)N2c2ccccn2)cc1 (stereo unspecified)	.	92	-33	3	100	-4
CCCCCNc1nc(N2CCCC2)c2c(c1C#N)CCN(C)C2	.	54	18	1	56	56*
Cc1ccc2nc(NCCCO)[nH]c2c1	.	96	78*	1	93	7
COc1ccc(OC)c(C2=Nn3c(nnc3C3CCCCC3)SC2)c1	-2.2	72	4	-7	64	10
CC1=C(C(=O)OCc2ccc(C)cc2)C(c2ccc(O)c([N+](=O)[O-])c2)NC(=O)N1 (stereo unspecified)	-0.023	.	89*	5	.	-1
CC(=O)Nc1ccc(Nc2ncnc3c2cnn3-c2cccc(C)c2)cc1	0.33	91	.	8	88	75*
CCOC(=O)C1(Cc2ccccc2)CCN(Cc2cc(OC)c3c(c2)OCO3)CC1	-1.5	.	.	3	.	91*
CCOC(=O)C1(C)NC(c2ccccc2F)C2C(=O)N(CC)C(=O)C21 (stereo unspecified)	1	.	.	0	.	-5
SMILES	ROMK primary	HCT116 PTEN-null	INS promoter inh	p97 inhibitor	bCat KO growth	Lmaj promast
CC(C)Oc1ccc(/C=N/NC(N)=S)cc1	-0.22	32	15	-2	39	26
O=S(=O)(c1ccc(Br)cc1)N1CCn2c(nc3ccccc32)C1	.	107	.	2	99	-5
CCCN(CCO)Cc1ccc(Br)cc1	.	92	22	2	100	-3
N#CC(C#N)=c1ccc2c(c1)NC1(CCCCC1)N=2	-1.3	1.3*	.	-11	1.4*	100*
CCOc1cc(S(=O)(=O)n2cnc(C)c2)ccc1Cl	-0.098	.	33	-3	.	3
COC(=O)CN1C(=S)N(c2ccc(OC)cc2)C(=O)/C1=C/c1ccc(OC)cc1	-0.17	.	48	4	.	54*
O=C(O)C1CCC(=O)N1Cc1ccccc1Cl (stereo unspecified)	0.87	111	38	3	101	-5
CC(=O)Nc1ccc(N2C(C(C)=O)=NN(c3ccccc3)C2c2cccs2)cc1 (stereo unspecified)	.	91	35	0	90	3
CCCOc1ccc(OCCCCNC(C)CC)cc1 (stereo unspecified)	0.2	97	47	0	86	99*
CCOC(=O)c1oc2ccc(S(=O)(=O)n3nc(-c4ccc(C)cc4)cc3N)cc2c1C	.	87	.	-1	77	91*
CCCC(C)NC(=S)Nc1cc(C)cc(C)c1 (stereo unspecified)	.	.	0	-4	.	76*
CC(C)c1cc(C(=O)N2CCN(C(c3ccccc3)c3ccccc3)CC2)no1	-2.8	97	-25	-4	93	-2
CC(C)c1ccccc1NC(=O)COC(=O)C1(C)CC1(Cl)Cl (stereo unspecified)	0.9	.	14	-4	.	10
COc1ccc(C(C(=O)NC2CCCCC2)N(C(=O)CCl)c2ccc(OC)cc2)cc1 (stereo unspecified)	0.018	0.8*	-163	-1	1.4*	93*
Cn1c2c(c(=O)n(C)c1=O)C(c1cccc(Br)c1)C1C(=O)c3ccccc3C1=N2 (stereo unspecified)	-0.38	.	-37	8	.	1
O=C(Nc1ccc(F)cc1)Nc1ccccc1C(=O)NCCN1CCNC1=O	.	.	.	-4	.	.
CCOC(=O)c1sc(NC(=O)CCN2CCC(C)CC2)c(C(=O)OCC)c1C	0.26	.	.	7	.	5
CC(C)CNC(=O)NC(=O)COC(=O)Cn1cnc2ccccc2c1=O	0.22	.	.	-1	.	-2
CC(C)NC(=O)Cn1c(SCC(=O)N2c3ccccc3CC2C)nc2ccccc21 (stereo unspecified)	-1.2	95	.	-7	99	13
COc1ccc(S(=O)(=O)N2CCCN(Cc3cccc(F)c3)CC2)cc1	-1.5	80	-24	3	91	90*
COc1ccc(CCNC(=O)CCc2ccc(S(=O)(=O)NC(C)C)cc2)cc1	0.4	93	71*	-8	95	-3
COc1ccccc1NC(=S)N(Cc1ccc(C)cc1)Cc1cccnc1	1.5	.	-47	-4	.	6
C/C(CC(=O)Nc1ccc(Cl)c(Cl)c1)=N\NC(N)=S	.	91	-30	-3	75	62*
O=C(O)CCC(=O)Nc1ccc(OCC(=O)O)cc1	-0.038	100	.	-3	99	-5
O=C(CSc1nnc(SCc2cccc3ccccc23)s1)N=Nc1c(O)[nH]c2ccccc12	.	1.0*	.	3	4.3*	-7
CCOc1ccccc1Nc1nc2ccccc2n1C(C)C	-1.2	.	0	0	.	83*
CC(C)Oc1ccc(Nc2ncnc3ccccc23)cc1	-0.17	.	.	-2	.	56*

Screening data as filed in PubChem BioAssay.
